In PubChem BioAssay (Tox21) one finds Potency data, which are given here for 8 compounds.

The nature of assay [1]: Nuclear factor erythroid 2-related factor 2/antioxidant responsive element (Nrf2/ARE) small molecule agonists: qHTS cell viability counter screen in human keratinocytes (AID 1919968; active = well fitted curve in the direction sought with a large enough effect in the repeat runs; an effect the other way counts as inactive or inconclusive; also: nearly all actives have a fitted effect of over 55% in size). In outline:
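Stably transfected HaCaT (KeratinoSens), 1,500/well. Test agents in DMSO were applied for 23 h, 37 C/5% CO2. CellTiter-Fluor was incubated 1 h before the fluorescence read.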

Assay [2] is described as follows: Nuclear factor erythroid 2-related factor 2/antioxidant responsive element (Nrf2/ARE) small molecule agonists: luciferase reporter gene qHTS assay in human keratinocytes (AID 1919969). Also: nearly all actives have a fitted effect of over 35% in size. Also: potency is read from the fitted curve at half-maximal effect. Background: A reporter such as luciferase makes a cellular process visible.
For assay [3], the target named is Gonadotropin-releasing hormone receptor (Homo sapiens) (UniProt P30968). In words: Human gonadotropin-releasing hormone receptor (GnRHR) small molecule agonists, calcium flux assay in GnRHR-HEK293 cells (AID 1920063). Also: nearly all actives have a fitted effect of over 35% in size. In outline:
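Stable human GnRHR HEK293 line. 18 h plating, then calcium dye for 1 h at 37 C. Agonist-mode compound addition from DMSO stocks; fluorescence monitored 3 min.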
For orientation: A change in cytosolic calcium serves as a functional read-out for many receptors and channels.

Assay [4] concerns the target KiSS-1 receptor (Homo sapiens) (UniProt Q969F8). In words: Human kisspeptin (KISS1R) small molecule agonists, calcium flux assay in KISS1R-HEK293 cells (AID 1920064; active = well fitted curve in the direction sought with a large enough effect in the repeat runs; an effect the other way counts as inactive or inconclusive). In a few lines: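 After overnight (18 h) culture at 37 C/5% CO2, human KISS1R-HEK293 cells received calcium dye for 1 h, then test compound; emission at 540 nm (excitation 480 nm) was tracked for 3 min.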

Assay [5] is described as follows: G protein-coupled receptor (GPCR) small molecule agonists, calcium flux assay: HEK293 wild type cell line counter screen (AID 1920065). In a few lines:
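Following 18 h incubation at 37 C/5% CO2, plates got calcium dye for 1 h; compounds, ATP or DMSO were then pinned in and fluorescence followed kinetically (480/540 nm).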

The nature of assay [6]: p53 small molecule agonists, cell-based qHTS assay with human liver microsomes (AID 1963577).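 Also: p53 response element beta-lactamase reporter cells with liver microsomes plus NADPH.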 In a few lines:
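Metabolically competent format: test substances, human liver microsomes and NADPH (both 0.5 mg/mL final) incubated with p53RE-bla cells 16 h at 37 C. Beta-lactamase reporter signal then quantified by fluorescence.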
A general note: In qHTS, concentration-response curves come from the screen itself.

Assay [7] can be described thus: p53 small molecule agonists, cell-based qHTS assay with rat liver microsomes (AID 1963578). In a few lines: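 Each plate received p53RE-bla cells, then compound, then rat liver microsomes and NADPH (both 0.5 mg/mL final). Plates were held 16 h at 37 C, and beta-lactamase activity was detected with LiveBLAzer over 2 h.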
The nature of assay [8]: p53 small molecule agonists, cell-based qHTS assay with human liver microsomes: qHTS cell viability counter screen (AID 1963579). Also: nearly all actives have a fitted effect of over 45% in size. In a few lines:
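Tox21 library compounds, delivered from DMSO stocks, were tested on p53RE-bla cells together with 0.5 mg/mL human liver microsomes and 0.5 mg/mL NADPH (final) over 16 h at 37 C; CellTiter-Glo luminescence served as the cytotoxicity measure.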

A short description of assay [9]: p53 small molecule agonists, cell-based qHTS assay with rat liver microsomes: qHTS cell viability counter screen (AID 1963580). Also: nearly all actives have a fitted effect of over 45% in size. In a few lines: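 After the beta-lactamase ratio was read, CellTiter-Glo was added to the same wells and luminescence measured at 30 min; cells had been treated 16 h at 37 C with compounds, rat liver microsomes and NADPH (0.5 mg/mL final each).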

The nature of assay [10]: p53 small molecule agonists, cell-based qHTS assay: qHTS cell viability counter screen (AID 1963581). Also: nearly all actives have a fitted effect of over 45% in size. In a few lines: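 qHTS counter screen: 16 h compound exposure at 37 C of p53RE-bla HCT-116 cells (4,000 per well, seeded 5 h prior), cell viability by ATP luminescence.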
Assay [11] is described as follows: p53 small molecule agonists, cell-based qHTS assay (AID 1963582; active = well fitted activation curve with a large enough effect in the signal ratio in the repeat runs, not every such curve was filed as active; the % refers to the signal ratio). In outline:
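Measured: fluorescence from cleaved LiveBLAzer substrate. System: p53RE-bla cells, 16 h compound treatment at 37 C, 2 h substrate step at room temperature.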

The target of assay [12] is 5-hydroxytryptamine receptor 2A (Homo sapiens) (UniProt P28223). Description: 5-hydroxytryptamine receptor 2A (HTR2A) small molecule antagonists, cell-based qHTS assay (AID 1963586). Also: nearly all actives have a fitted effect of over 45% in size. In a few lines:
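CHO cells stably expressing human HTR2A were plated for 18 h at 37 C, then loaded with calcium dye for 1 h. Compounds were preincubated 5 min at room temperature before DOI (4 nM solution) was added. Kinetic fluorescence was read for 3 min.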

Assay [13] concerns the target Muscarinic acetylcholine receptor M1 (Homo sapiens) (UniProt P11229). In words: Cholinergic receptor muscarinic 1 (CHRM1) small molecule antagonists, cell-based qHTS assay (AID 1963588). Also: nearly all actives have a fitted effect of over 40% in size. In a few lines: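 Compounds were tested at 15 concentrations in three independent runs. Dye-loaded CHRM1-CHO cells were exposed 5 min at room temperature before stimulation by acetylcholine added at 50nM. Intracellular calcium was read kinetically on FDSS for 3 min.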

Assay [14] is described as follows: cAMP Responsive Elements (CRE) small molecule agonists, cell-based qHTS assay (AID 1963590). In outline: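 Test agents in DMSO were incubated 3 h at 37 C/5% CO2 with CRE-bla HEK 293T cells seeded 18 h earlier; LiveBLAzer B/G FRET substrate was added and read after 2 h at room temperature.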
Assay [15] is described as follows: cAMP Responsive Elements (CRE) small molecule antagonists, cell-based qHTS assay (AID 1963591; active = well fitted inhibition curve with a large enough effect in the signal ratio in the repeat runs, not every such curve was filed as active; the % refers to the signal ratio). In a few lines: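 Reporter line CRE-bla HEK 293T in dialyzed-FBS DMEM; cells preincubated 18 h, treated 3 h with compound plus NKH477 (0.25 uM final); LiveBLAzer FRET, 2 h RT.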
Assay [16] concerns the target Beta-2 adrenergic receptor (Homo sapiens) (UniProt P07550). In words: Adrenergic beta2 receptor (ADRB2) small molecule antagonists, cell-based qHTS assay (AID 1963592). Also: series mostly up to about 92 µM; nearly all actives have a fitted effect of over 50% in size. In a few lines: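 Assay format: CHO-ADRB2 cells, 18-20hr seeding at 37C/5% CO2, then compound plus 1nM isoproterenol agonist mix for 0.5hr RT. Homogeneous time-resolved fluorescence cAMP detection after 1hr, expressed as 665/615 nm ratio.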

For assay [17], the target named is D(2) dopamine receptor (Homo sapiens) (UniProt P14416). In words: Dopamine D2 receptor (DRD2) small molecule agonists, cell-based qHTS assay (AID 1963594). Also: nearly all actives have a fitted effect of over 35% in size. In a few lines:
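HEK293 cells stably expressing human DRD2, pre-treated with PDE inhibitor Ro20-1724 (0.1 mM final) and compound 10 min at room temperature, then stimulated with NKH477 (200nM […]) for 30 min. cAMP read by HTRF (665/620 nm).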

Assay [18] shares this target. In words: Dopamine D2 receptor (DRD2) small molecule antagonists, cell-based qHTS assay (AID 1963595; active = well fitted inhibition curve with a large enough effect in the signal ratio in the repeat runs, with a control signal flat; the % refers to the signal ratio). In outline:
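HTRF cAMP read-out at 665 and 620 nm emission (340 nm excitation). Antagonist mode: compounds were tested against 12 nM quinpirole in DRD2-HEK293 cells, with 200 nM NKH477 raising cAMP and 0.1 mM Ro20-1724 blocking its breakdown.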

In assay [19] the target is 5-hydroxytryptamine receptor 2A (Homo sapiens) (UniProt P28223). Description: 5-hydroxytryptamine receptor 2A (HTR2A) small molecule agonists, cell-based qHTS assay (AID 1963587). Also: nearly all actives have a fitted effect of over 30% in size. In a few lines: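 CHO cells stably expressing human HTR2A, plated 18 h, loaded with calcium dye 1 h at 37 C. Agonist mode: compounds added and intracellular calcium fluorescence recorded kinetically for 2 min at 1 sec intervals.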
Chain of 5-hydroxytryptamine receptor 2A (Homo sapiens) (P28223 whole entry, looked up): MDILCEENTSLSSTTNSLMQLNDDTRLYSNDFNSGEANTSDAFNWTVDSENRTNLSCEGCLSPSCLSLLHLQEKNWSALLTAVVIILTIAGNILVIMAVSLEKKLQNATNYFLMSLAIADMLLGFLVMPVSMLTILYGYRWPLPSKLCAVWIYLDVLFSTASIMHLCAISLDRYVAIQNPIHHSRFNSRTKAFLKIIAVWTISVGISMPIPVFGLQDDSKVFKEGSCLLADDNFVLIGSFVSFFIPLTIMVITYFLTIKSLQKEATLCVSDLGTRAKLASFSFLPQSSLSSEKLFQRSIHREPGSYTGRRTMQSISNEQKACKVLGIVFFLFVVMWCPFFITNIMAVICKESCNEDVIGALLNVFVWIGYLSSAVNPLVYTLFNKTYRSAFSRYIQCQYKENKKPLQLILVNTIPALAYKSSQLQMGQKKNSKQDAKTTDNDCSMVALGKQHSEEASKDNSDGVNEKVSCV

Assay [20] deals with Beta-2 adrenergic receptor (Homo sapiens) (UniProt P07550). In words: Adrenergic beta2 receptor (ADRB2) small molecule agonists, cell-based qHTS assay (AID 1963593).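 Also: CHO cells stably overexpressing human ADRB2.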 In a few lines: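 CHO cells stably over-expressing ADRB2 were plated overnight at 37C, then dosed with compounds plus a stimulation mix containing 100uM IBMX and 25uM Ro-20-1724 for 0.5hr at room temperature. cAMP was measured by HTRF competition, 1hr.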
Chain of Beta-2 adrenergic receptor (Homo sapiens) (P07550 whole entry, looked up): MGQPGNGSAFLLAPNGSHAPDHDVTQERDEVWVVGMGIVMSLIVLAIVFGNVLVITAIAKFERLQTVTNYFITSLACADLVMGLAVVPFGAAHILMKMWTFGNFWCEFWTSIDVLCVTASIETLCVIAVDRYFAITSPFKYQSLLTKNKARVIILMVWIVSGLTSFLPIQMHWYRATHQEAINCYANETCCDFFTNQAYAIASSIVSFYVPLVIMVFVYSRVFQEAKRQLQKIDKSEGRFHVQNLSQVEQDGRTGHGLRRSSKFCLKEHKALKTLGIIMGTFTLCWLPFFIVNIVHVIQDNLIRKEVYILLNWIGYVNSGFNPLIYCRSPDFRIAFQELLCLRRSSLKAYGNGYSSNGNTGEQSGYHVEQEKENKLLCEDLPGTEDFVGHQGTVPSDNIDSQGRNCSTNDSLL

“And” between values parts separate entries of the source, which are not always exact repeats. Identical values can stand only once. Results filed as inconclusive are left out. The source holds several records for some structures; these can differ, active in one and inactive in another. The source made the active and inactive calls. Unless noted, calls follow the shape of the full dose curve.

Chain of D(2) dopamine receptor (Homo sapiens) (P14416 whole entry, looked up): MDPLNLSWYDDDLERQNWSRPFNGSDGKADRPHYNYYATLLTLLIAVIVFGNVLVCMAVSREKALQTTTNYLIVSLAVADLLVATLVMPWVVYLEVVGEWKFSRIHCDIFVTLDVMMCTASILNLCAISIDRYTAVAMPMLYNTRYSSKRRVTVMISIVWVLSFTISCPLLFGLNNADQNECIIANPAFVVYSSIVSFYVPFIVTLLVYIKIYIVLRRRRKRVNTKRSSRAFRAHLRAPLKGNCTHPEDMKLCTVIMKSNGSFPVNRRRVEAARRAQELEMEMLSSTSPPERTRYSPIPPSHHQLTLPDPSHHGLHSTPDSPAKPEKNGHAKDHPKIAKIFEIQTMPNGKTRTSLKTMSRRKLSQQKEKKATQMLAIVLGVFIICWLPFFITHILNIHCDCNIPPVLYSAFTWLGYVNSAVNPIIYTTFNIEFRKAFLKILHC
Chain of Muscarinic acetylcholine receptor M1 (Homo sapiens) (P11229 whole entry, looked up): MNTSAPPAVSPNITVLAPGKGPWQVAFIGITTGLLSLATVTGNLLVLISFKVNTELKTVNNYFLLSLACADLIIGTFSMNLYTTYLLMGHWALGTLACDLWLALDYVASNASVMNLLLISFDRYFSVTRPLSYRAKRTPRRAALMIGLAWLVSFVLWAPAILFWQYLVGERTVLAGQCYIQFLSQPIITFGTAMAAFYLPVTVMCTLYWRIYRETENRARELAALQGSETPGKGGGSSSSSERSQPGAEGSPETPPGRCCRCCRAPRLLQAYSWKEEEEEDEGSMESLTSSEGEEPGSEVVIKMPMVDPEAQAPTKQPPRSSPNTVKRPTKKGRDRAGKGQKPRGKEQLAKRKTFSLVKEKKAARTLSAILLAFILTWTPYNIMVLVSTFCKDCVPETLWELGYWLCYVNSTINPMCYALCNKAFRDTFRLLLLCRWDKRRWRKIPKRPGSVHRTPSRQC
Chain of Gonadotropin-releasing hormone receptor (Homo sapiens) (P30968 whole entry, looked up): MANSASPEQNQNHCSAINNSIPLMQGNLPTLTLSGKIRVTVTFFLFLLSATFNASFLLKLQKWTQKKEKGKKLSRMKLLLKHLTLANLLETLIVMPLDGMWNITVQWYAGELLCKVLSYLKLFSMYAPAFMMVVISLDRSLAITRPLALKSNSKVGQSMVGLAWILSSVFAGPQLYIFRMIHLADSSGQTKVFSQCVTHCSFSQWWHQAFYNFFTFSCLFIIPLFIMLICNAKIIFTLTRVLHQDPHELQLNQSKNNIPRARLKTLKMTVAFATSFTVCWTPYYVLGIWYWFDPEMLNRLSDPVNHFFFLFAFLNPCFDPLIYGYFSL
Chain of KiSS-1 receptor (Homo sapiens) (Q969F8 whole entry, looked up): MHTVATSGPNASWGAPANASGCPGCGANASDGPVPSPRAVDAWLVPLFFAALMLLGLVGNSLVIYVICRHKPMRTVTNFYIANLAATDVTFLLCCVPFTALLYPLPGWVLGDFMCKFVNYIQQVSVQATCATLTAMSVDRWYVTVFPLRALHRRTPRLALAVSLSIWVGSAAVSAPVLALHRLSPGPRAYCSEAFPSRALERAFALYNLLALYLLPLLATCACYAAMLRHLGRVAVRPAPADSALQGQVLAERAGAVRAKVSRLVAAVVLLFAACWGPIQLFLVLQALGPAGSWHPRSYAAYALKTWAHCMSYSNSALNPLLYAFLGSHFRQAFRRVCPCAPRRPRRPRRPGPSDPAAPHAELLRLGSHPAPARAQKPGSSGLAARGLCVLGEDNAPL

As to `C/C=C1/CC2C=CC1C2` (stereo not drawn), the Potency entry in assay [1], in assay [2], in assay [3], in assay [4], in [5] and in assay [6] was “inactive” each time. In addition, the Potency result in assay [7], in assay [8], in [9], in assay [10], in assay [11] and in assay [12] was “inactive” in each case. For the same compound, the Potency result in assay [13], in [14], in assay [15], in assay [16], in assay [17] and in [18] was “inactive” each time.
As for `C=C(C)C(=O)OCCCCCCCCCCCC`, the Potency result in assay [1], in [2], in [3], in [4], in assay [5] and in assay [6] was “inactive” each time. Further, the Potency entry in [7], in assay [8], in [9], in [10], in assay [11] and in assay [12] was “inactive” throughout. Also, the Potency result in assay [19], in [13], in [14], in [15], in assay [16] and in assay [17] was “inactive” each time. In assay [18], the Potency result is “inactive”.
As to `CC/C=C(\C(=O)N[C@@H]1C(=O)N2C(C(=O)OCOC(=O)C(C)(C)C)=C(COC(N)=O)CS[C@H]12)c1csc(N)n1`, the Potency result in assay [1], in [3], in assay [4], in assay [5], in assay [6] and in assay [7] was “inactive” in each case. In addition, the Potency result in [8], in assay [9], in assay [10], in assay [11], in [12] and in [19] was “inactive” in each case. Moreover, the Potency entry in [13], in [14], in assay [15], in [16], in [20] and in [17] was “inactive” throughout. Besides, in assay [18], the Potency entry is “inactive”. Also, the Potency result in assay [2] was “inactive and 29.8 µM (active)”.
As for `Cc1cccc([N+](=O)[O-])c1C`, the Potency result in assay [1], in assay [2], in assay [3], in assay [4], in [5] and in assay [6] was “inactive” in each case. Moreover, the Potency entry in assay [7], in [8], in assay [9], in [10], in assay [11] and in assay [12] was “inactive” each time. In addition, the Potency result in assay [13], in assay [14], in [15], in [16], in [17] and in [18] was “inactive” each time.
Turning to `Oc1ccc(O)cc1`, the Potency result in assay [1], in assay [3], in [4], in assay [5], in assay [6] and in [7] was “inactive” each time. In addition, the Potency result in assay [8], in assay [9], in assay [10], in [11], in assay [12] and in [13] was “inactive” each time. The Potency result in [15], in assay [20], in assay [17] and in assay [18] was “inactive” each time. The Potency in assay [2] was 60.8 µM (active) and 61.1 µM (active) and 21.1 µM (active).
For the compound `CCCCOCCOCCO`, the Potency entry in assay [1], in assay [2], in [3], in assay [4], in assay [5] and in assay [6] was “inactive” each time. The Potency result in assay [7], in assay [8], in assay [9], in assay [10], in [11] and in assay [12] was “inactive” each time. The Potency entry in [13], in [14], in assay [15], in [16], in assay [20] and in [17] was “inactive” each time. For the same compound, the Potency entry in [18] is “inactive”.
With `CC(C)Cc1ccccc1`, the Potency entry in assay [1], in assay [2], in [3], in assay [4], in assay [5] and in assay [6] was “inactive” each time. Moreover, the Potency entry in assay [7], in [8], in assay [9], in assay [10], in assay [11] and in [12] was “inactive” each time. The Potency entry in assay [19], in assay [14], in assay [15], in assay [16], in [20] and in [17] was “inactive” in each case. Also, the Potency entry in [18] is “inactive”.
`CCCCCCC(=O)O`: the Potency entry in [1], in [2], in assay [3], in [4], in [5] and in assay [6] was “inactive” throughout. Besides, the Potency entry in assay [7], in [8], in assay [9], in assay [10], in assay [11] and in [12] was “inactive” each time. For the same compound, the Potency result in assay [19], in assay [14], in assay [15], in [16], in assay [17] and in assay [18] was “inactive” each time.
